Many of the other results were omitted from the sample, so hits are more common in it than they were.
RBX1-CUL1 inh – inhibitors of human ROC1-CUL1 ubiquitin ligase activity. E3 ubiquitin-protein ligase RBX1 (Homo sapiens) + Cullin-1 (Homo sapiens), P62877+Q13616. in vitro K48 di-Ub FRET, acceptor:donor ratio, 45 min. inhibition, % at 10 µM. 0.6% of 140,000 active; in the data active means inhibition above about 25%
Target sequence (P62877 whole entry, looked up): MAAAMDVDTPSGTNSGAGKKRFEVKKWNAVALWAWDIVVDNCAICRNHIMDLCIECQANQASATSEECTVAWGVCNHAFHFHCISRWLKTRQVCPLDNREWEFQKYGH
Target sequence (Q13616 whole entry, looked up): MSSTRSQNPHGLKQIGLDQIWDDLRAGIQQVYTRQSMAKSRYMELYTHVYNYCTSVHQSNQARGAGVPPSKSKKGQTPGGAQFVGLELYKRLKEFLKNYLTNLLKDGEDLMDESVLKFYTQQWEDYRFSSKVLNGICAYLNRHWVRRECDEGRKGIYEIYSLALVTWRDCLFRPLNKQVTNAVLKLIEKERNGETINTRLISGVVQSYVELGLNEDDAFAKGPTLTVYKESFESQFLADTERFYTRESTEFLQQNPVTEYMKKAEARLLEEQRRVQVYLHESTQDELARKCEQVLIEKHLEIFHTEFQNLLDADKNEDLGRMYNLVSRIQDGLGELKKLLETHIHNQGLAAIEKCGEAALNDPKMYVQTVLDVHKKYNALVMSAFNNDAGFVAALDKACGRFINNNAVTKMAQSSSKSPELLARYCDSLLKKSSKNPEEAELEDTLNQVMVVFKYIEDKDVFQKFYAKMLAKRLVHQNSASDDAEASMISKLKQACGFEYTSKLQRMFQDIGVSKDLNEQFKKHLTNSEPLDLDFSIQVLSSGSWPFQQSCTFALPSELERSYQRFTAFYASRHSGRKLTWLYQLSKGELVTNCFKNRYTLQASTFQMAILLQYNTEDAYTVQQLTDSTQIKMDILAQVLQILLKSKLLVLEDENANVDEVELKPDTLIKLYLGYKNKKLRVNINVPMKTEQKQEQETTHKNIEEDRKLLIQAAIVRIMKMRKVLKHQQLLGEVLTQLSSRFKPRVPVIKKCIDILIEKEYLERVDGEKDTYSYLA
Of the large screens only hits and unclear results are named; the others gave an inactive call.

CNC(=O)c1cn(C2CCCCC2)cc(C(=O)N2CCN(C/C=C/c3ccccc3)CC2)c1=O	none
O=c1c2c(cnn1-c1ccccc1)SCCS2	none
O=C1C2C(c3ccccc3)OC3(C(=O)c4ccccc4C3=O)C2C(=O)N1c1ccc(F)cc1 (stereo not given)	none
COc1ccc(S(=O)(=O)Nc2ccc(-c3cn4ccsc4n3)cc2)cc1	RBX1-CUL1 inh 96.7
FC(F)(F)c1ccc2nc(-c3ccc(Br)cc3)cn2c1	none
N#CC1C(=N)OC2=C(CC/C2=C\c2ccccc2Cl)C1c1ccccc1Cl (stereo not given)	none
CC(Oc1ccccc1Cl)C(=O)Nc1ccc(Cl)c(Cl)c1 (stereo not given)	none
COc1ccc(N=C2NC(=O)/C(=C/c3ccc(OCc4cccc(C(=O)O)c4)c(OC)c3)S2)cc1	none
O=[N+]([O-])c1ccccc1C=N[C@@H]1CCCC[C@H]1N=Cc1ccccc1[N+](=O)[O-]	none
CSc1nnc(NC(=O)C2CC2)s1	none
Cn1c2ccccc2c2nnc(N/N=C/c3ccc(I)o3)nc21	none
COc1cc(C(=O)Nc2ccc(C(=O)NC(C)(C)C)cc2)cc(OC)c1OC	none
O=C1S/C(=C\c2cc(Cl)c(O)c(Cl)c2)C(=O)N1c1ccc(Cl)cc1	none
N=C(CC(=O)/C=C/c1ccco1)C(F)(F)F	none
COc1cc(S(=O)(=O)NCCOc2ccc(C(C)(C)C)cc2)c(OC)cc1Cl	none
Cc1ccc(/C=C/C(=O)O)o1	RBX1-CUL1 inh 35
Cn1cccc1/C=C/c1cc(Br)c(/C=C/c2cccn2C)cc1Br	RBX1-CUL1 inh 95
O=C1C(=O)c2c(C(=O)c3ccccc3)coc2C(Cl)=C1Cl	RBX1-CUL1 inh 89.5
CCSc1nnc(NC(=O)C(C)C)s1	none
O=C(O)COc1ccnc(Cl)c1	none
COc1ccccc1NC(=O)CSc1nnc(-c2ccc(Br)cc2)n1N	none
COc1cc(/C=C2\C(=O)NN(c3ccccc3)C2=O)cc(Cl)c1OCCCOc1ccc(Cl)cc1	none
COc1cc(/C=C2\SC(=O)N(c3ccc(Cl)cc3)C2=O)c(Br)cc1OCC(=O)O	RBX1-CUL1 inh 41
Cc1cc(/C=C2\C(=O)NC(=S)N(c3ccccc3F)C2=O)c(C)n1-c1ccc(C(=O)O)c(Cl)c1	RBX1-CUL1 inh 86
CC1Cc2cc(C(=O)N3CCOCC3)ccc2N1S(=O)(=O)c1ccccc1 (stereo not given)	none
CCCCOc1cccc(NC(=O)c2ccco2)c1	none
COc1cc(/C=c2/sc3nc4ccccc4n3c2=O)c(Br)cc1OCc1ccccc1	none
O=C1OC(C2CCCCC2=O)C(Cl)=C1Cl (stereo not given)	none
CC1(C)CC(=O)C(C(c2ccccc2OC(=O)c2ccccc2)C2C(=O)CC(C)(C)CC2=O)C(=O)C1	none
Clc1ccc(CNc2ccc(N3CCN(Cc4ccccc4)CC3)cc2)cc1	none
Cc1sc2nc(-c3ccc(-c4ccc(C(=O)O)cc4)o3)[nH]c(=O)c2c1C	none
CCOc1cc(/C=C2\C(=O)NN(c3ccc(C)c(Cl)c3)C2=O)c(Br)c(Br)c1O	RBX1-CUL1 inh 100
O=S(=O)(O)c1cc(I)c(OC(=S)Nc2ccccc2)c2ncccc12	none
COc1cccc2c1OCC(NCCc1ccco1)C2 (stereo not given)	none
COc1cc(/C=N\NC(=O)c2sc(N)nc2C)cc(Br)c1O	none
CN(C)c1cnn(CC(=O)NCCc2cn3ccccc3n2)c(=O)c1	none
Cc1ccc(Nc2nc(Cl)nc(N3CCOCC3)n2)cc1Cl	none
FC(F)(F)c1ccc(N2CCN(c3ccc(C(F)(F)F)cn3)CC2)nc1	none
CC(=N\Nc1ccccc1)/C(Cl)=N/O	none
Cc1ccc(N=C2C(=O)N(C)c3cccc4c3C2c2ccccc2C4=O)cc1 (stereo not given)	none
O=C(c1ccc(NC2CC2)nc1)N1CCCN(c2ncccn2)CC1	none
NC(=O)Cn1cc(/C=C2\SC(=Nc3ccccc3)N(C3CCCC3)C2=O)c2ccccc21	none
COC(=O)c1cccc(-c2ccc(C=C3C(=O)OC(c4ccccc4)OC3=O)o2)c1 (stereo not given)	none
COc1ccc(CC(=O)Nc2nc3c(s2)CCCC3)cc1	none
COc1cc(C2C3=C(CC(C)(C)CC3=O)N(Nc3ccccc3)C(=N)C2C#N)ccc1OCc1ccccc1 (stereo not given)	none
CCOC(=O)c1sc(SC)c(C#N)c1O	none
Cc1ccc(NC(=O)CN2C(=O)c3ccc4c5c(ccc(c35)C2=O)CC4)cc1	RBX1-CUL1 inh 38
COC1CCCN(c2ccc(C(=O)NCCCc3ccccn3)cn2)C1 (stereo not given)	none
O=C1c2ccccc2C(=O)C1(O)O	RBX1-CUL1 inh 46
CCOc1cc(C2C3=C(N=C(C)C2C(=O)OC)c2ccccc2C3=O)c(Br)cc1O (stereo not given)	none
CC(C)(CO)NCc1ccc(Cl)cc1	none
O=C1S/C(=C\c2cc(Cl)c(O)c(Cl)c2)C(=O)N1c1cccc(Cl)c1	none
COCCCNc1nc2nonc2nc1N1CCC(N2CCCC2)CC1	none
NC(=O)CC(C(=O)O)N1C(=O)/C(=C/c2cccc(Br)c2)SC1=S (stereo not given)	RBX1-CUL1 inh 33
O=c1cc(-c2ccccc2F)nc(-c2cccc(CN3CCCC(O)C3)c2)[nH]1 (stereo not given)	none
CC1(C)CC(=O)C(C2(O)C(=O)c3ccccc3C2=O)C(=O)C1	none
COc1cccc(/C=N\NC(=O)c2cc3c(ccc4ccccc43)o2)c1O	none
Cc1cc(OCCOc2ccccc2/C=C2\C(=O)NN(c3ccccc3)C2=O)ccc1Cl	none
CC(=O)C(C(C)=O)C1=C(Cl)C(=O)C(=O)c2c(C(=O)c3ccc(C)cc3)coc21	RBX1-CUL1 inh 79
Cc1c(Cl)c(=O)oc2cc(OC(=O)CCNC(=O)OCc3ccccc3)c(Cl)cc12	none
CCOC(=O)C1=C(CSC#N)OC(=N)C(C#N)C1c1cccnc1 (stereo not given)	none
COC(=O)c1sc(NC(=O)c2ccco2)c(C(=O)OC)c1C	none
COc1cc(CNc2ccc(N3CCCC3)cc2)cc(Cl)c1OC	none
CN1C(=O)C2=NC(=O)C=NC2N(C)C1=S (stereo not given)	none
Fc1ccc(-c2nnc3sc(/C=C/c4ccco4)nn23)cc1	RBX1-CUL1 inh 95
CCCCOc1ccc2c(C)c(Cl)c(=O)oc2c1C	none
CCOC(=O)c1cnc(Nc2cccc(C(F)(F)F)c2)nc1C	none
COc1ccc(-n2ncc(C(C)NCc3ccc(F)cc3Cl)c2C)cc1 (stereo not given)	none
O=C(O)c1ccc(/C=c2/sc3n(c2=O)C(c2cccs2)C2=C(N=3)c3ccccc3CC2)cc1 (stereo not given)	RBX1-CUL1 inh 56
Fc1ccc(-c2nnc3sc(COc4ccccc4Cl)nn23)cc1	none
C/C=C/Cn1c(=O)c2c(nc3n2CC(C)=NN3C)n(C)c1=O	none
CCOC(=O)C1=C(c2ccccc2)N=c2s/c(=C\c3ccc(N(C)C)o3)c(=O)n2C1c1ccc2c(c1)OCO2 (stereo not given)	none
O=C(OC1(C(=O)N2CCCCC2)c2ccccc2-c2ccccc21)c1ccccc1	none
CC(=O)C(C(C)=O)C1=C(Br)C(=O)C(=O)c2c(C(=O)c3ccccc3)coc21	none
CCOc1cc(CNc2ccc(O)cc2)cc(Cl)c1OCc1ccccc1	none
COc1ccc(S(=O)(=O)Nc2ccc(-c3cn4ccsc4n3)cc2)cc1C	none
Cc1ccc(N2NC(=O)/C(=C/c3ccc(-c4ccc(S(=O)(=O)Nc5nccs5)cc4)o3)C2=O)cc1C	RBX1-CUL1 inh 84.8
O=C(CSc1nc2scc(-c3ccco3)c2c(=O)n1-c1ccccc1)c1ccc(F)cc1	RBX1-CUL1 inh 97
CCC(C)(C)C1CCc2nc3sc(C(=O)Nc4ccccc4)c(N)c3cc2C1 (stereo not given)	none

Compound activity: PubChem BioAssay, Pan Lab, Icahn School of Medicine at Mount Sinai
